# An excerpt weighted towards active compounds, which were near 21% of everything screened.
# Pf growth 48h: inhibits P. falciparum growth in the first generation, 48 h | P. falciparum luciferase growth in erythrocytes, 48 h | AID 504832 | 310,000 tested, 5.9% active | Potency, µM (titrated, usually from 28.7 µM), for the others: at the highest dose activity change, negative = inhibition, actives largely listed as inhibitors; also: potency is read from the fitted curve at half-maximal effect; % is scaled to controls: 0 for no effect and ±100 for the full control effect
#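 A one-generation exposure of luciferase-tagged malaria parasites in RPMI 1640/Albumax erythrocyte culture, 37 C and 5% CO2. Inhibition is inferred from decreased luminescence after adding detection reagent.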
# NS1 function inh: blocks influenza NS1 protein function; AID 2326; 270,000 tested, 0.4% active; Potency, µM (series often up to 46.1 µM), without a hit: at the top dose activity, positive = more growth; calls by dose curve; also: potency is read from the fitted curve at half-maximal effect; actives are rising curves; nearly all actives have a fitted effect of over 50% in size
#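 A cell-based growth assay was used: compounds that relieve NS1-induced slow growth of budding yeast raise OD600. Assay medium was yeast nitrogen base with ammonium sulphate and -URA supplement, pH 6.0, with 2% galactose.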
# CHX counter: counter-screen for Shiga toxin inhibitors: cycloheximide protein synthesis inhibition; cell reporter, cycloheximide protein synthesis inhibition counterscreen; max response, %; 300,000 tested, 12% active; in the data active = max response mostly above about 13%, no sharp cut-off; inactive = mostly below about 14%; also: read at 38.3 µM for the half of the compounds with a filed dose; 0% is about no effect
# Pf growth 96h: inhibits malaria parasite growth, 96 h; P. falciparum luciferase reporter growth, 96 h; Potency, µM (series often up to 28.7 µM), inactives show at the highest dose activity change, negative = inhibition, usual class: inhibitors; 320,000 tested, 6.9% active; also: potency is read from the fitted curve at half-maximal effect; % is scaled to controls: 0 for no effect and ±100 for the full control effect
#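 Two parasite generations (96 h, 37 C, 5% CO2) of compound exposure in infected erythrocytes (0.05% parasitemia, 2% hematocrit). Luciferase-reporter P. falciparum; decreased luminescence indicates inhibited growth, aimed at apicoplast-acting delayed death.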
# Shiga inhibitor: blocks Shiga toxin action in Vero cells; inhibition, % at 38.7 µM; 290,000 tested, 9.2% active; Vero cells, Shiga toxin protein synthesis inhibition reporter; in the data active = inhibition mostly above about 28%, no sharp cut-off; inactive = mostly below about 43%; also: 0% is about no effect
# The depositor's hits bear a star; i = inactive; ? = inconclusive; . = not tested or not shown; + = active, no number; [ ] = remark or other dose. Unless noted, calls follow the shape of the dose curve; as a rule, active = well fitted inhibition curve with a large enough effect; inconclusive = small, poorly fitted or top-dose-only effect, or another doubt; inactive = no such curve, though single readings can be large or run the other way.
SMILES,Pf growth 48h,NS1 function inh,CHX counter,Pf growth 96h,Shiga inhibitor
Cc1ccc(NC(=O)CN2CCCCCC2)cc1[N+](=O)[O-],0%,.,42*,106%,103*
CCCCCCCN1C(Nc2ccccc2)=NC[C@@H]1CC(C)C,?,-39%,-3,?,-9
O=C(NCCc1ccc(F)cc1)Nc1ccccc1Cl,?,-40%,26*,25%,55*
CCOc1cc(C(=S)N2CCCC2)ccc1OCc1ccccc1,0%,-32%,5,?,-8
CCOc1ccc(C(=O)NCCC(=O)NCCCC(=O)O)cc1,6%,2%,-2,15%,-7
COc1ccc(/C=N/NC(=O)C(=O)Nc2ccccn2)cc1OC,8%,4%,-3,?,-12
Cc1cc(CCCCCCCCc2cc(C)cc(=O)o2)oc(=O)c1,-6%,12%,-1,?,-2
O=C1OCCN1C(=O)[C@H]1[C@H](c2ccc([N+](=O)[O-])cc2)C(c2ccccc2)=NN1c1ccccc1,.,.,8,.,13
CSc1nnc(-c2ccccc2)c(-c2ccccc2)n1,12µM*,-1%,1,?,-5
COc1ccc2nc(Nc3ccc4c(c3)OCO4)sc2c1,159%,?,39*,1%,45*
Cc1ccc(NC(=O)Cc2noc3ccccc23)cc1,236%,-6%,46*,239%,68*
Cc1cc(N/N=C\c2ccccc2)nc(-c2ccccc2O)n1,41%,7%,84*,0%,83*
Cc1ccc(NC(=O)C2CCCN2C(=O)OCc2ccccc2)c(O)c1 (stereo not given),?,10%,-4,5.2µM*,-4
C=CCn1c(SCC(=O)Nc2ccc(F)cc2)nc2cc(C(=O)O)ccc2c1=O,-11%,0%,1,-11%,-11
O=C(CCN1CCOCC1)NNC(=O)Nc1cccc([N+](=O)[O-])c1,15%,3%,-4,11%,-5
CCSCc1nnc(SCC(=O)Nc2nc(C)cs2)n1C,-1%,-3%,0,16%,-2
COc1ccc(C2C3=C(CC(C)(C)CC3=O)N(CCN3CCOCC3)C3=C2C(=O)CC(C)(C)C3)cc1,-16%,-2%,0,-26%,-10
CC/C(=N\NC(=O)c1ccccc1)c1c(O)n(C2CCCCC2)c(=O)[nH]c1=O,15%,-19%,34*,-8%,51*
Cc1ccccc1Nc1nc(-c2sc(NC(=O)c3cccc(Cl)c3)nc2C)cs1,?,21%,19*,?,44
COc1ccc(CCN(C)C(=O)COc2ccc(N(C)S(=O)(=O)c3ccc(C)cc3)cc2)cc1OC,9.3µM*,.,.,10µM*,.
OC(C[n+]1ccccc1)c1ccccc1 (stereo not given),?,1%,-1,0.66µM*,-4
CCCCc1nc2cc(C(=O)N3CCCC(COC)C3)ccc2o1 (stereo not given),41%,-26%,63*,?,73*
Cc1ccc(NC2c3ncccc3C(=O)N2C2CCCCC2)cc1 (stereo not given),-28%,-3%,5,?,5
CCOC(=O)N1CCC(N2CCN(S(=O)(=O)c3ccc4ccccc4c3)CC2)CC1,.,-19%,-5,12µM*,-16
CC(C)(C)n1nnnc1CN(Cc1ccc(F)cc1)Cc1ccco1,?,-13%,8,?,-4
SMILES,Pf growth 48h,NS1 function inh,CHX counter,Pf growth 96h,Shiga inhibitor
COc1ccc(C(=O)CSC2=C(C#N)C3(CCCCC3)C(C#N)=C(N)N2)cc1,12µM*,13%,-5,4%,-18
COC(=O)c1ccccc1N/C=C/C(=O)c1ccc(Br)cc1,74%,-2%,43*,?,27*
CCOC(=O)N1CCN(c2nc(C)c3c(n2)CC(C)CC3=O)CC1 (stereo not given),-10%,-15%,-4,1%[5.75 µM],-6
O=C(OCCN1CCOCC1)c1ccc(Cl)cc1Cl,-23%,-6%,39*,-30%,48*
C=CCNC(=O)c1ccccc1NC(=O)Cc1ccccc1[N+](=O)[O-],-9%,5%,-3,?,22
CCCN(CC(=O)Nc1ccc(F)c(F)c1F)CC(=O)Nc1c(Cl)cccc1Cl,?,-27%,0,?,-6
C=CC[C@@H]1/C=C(\C)C[C@H](C)C[C@H](OC)[C@H]2O[C@@](O)(C(=O)C(=O)N3CCCC[C@H]3C(=O)O[C@H](/C(C)=C/[C@@H]3CC[C@@H](O)[C@H](OC)C3)[C@H](C)[C@@H](O)CC1=O)[C@H](C)C[C@@H]2OC,1.7µM*,.,-3,1.5µM*,-6
COc1ccc2ccccc2c1/C=N/NC(=S)Nc1cc(S(=O)(=O)N2CCOCC2)ccc1N1CCOCC1,5.2µM*,?,-2,1.7µM*,-6
O=C(CCSc1ccc(Cl)c(Cl)c1)NC12CC3CC(CC(C3)C1)C2,?,-26%,27*,1%,77
Cc1cccc(C(=O)OCC(=O)NC(=O)NCc2ccccc2)c1,5%,.,.,14%,.
COc1ccc(Cn2nnnc2C(c2cc3cccc(C)c3[nH]c2=O)N2CCOCC2)cc1 (stereo not given),9%,-5%,20,?,35*
CC(C)C[C@H](NC(=O)Nc1ccc2c(c1)OCCO2)C(=O)O,20%,3%,14,-14%,53
CCN(CC)S(=O)(=O)c1ccc2[nH]c(=O)c3ccccc3c2c1,16%,14%,-2,-16%,-5
CCCCOc1ccc(N(CC(=O)NC2CCCC2)C(=O)CCC(=O)Nc2ccccn2)cc1,0%,-5%,-5,-3%,-9
O=C(CCCN1C(=O)c2cccc3cccc(c23)C1=O)Nc1ccon1,13%,-8%,-4,27%,-3
CC(=O)n1cc(N(C(=O)CCl)c2ccc(Cl)cc2)c2ccccc21,2.3µM*,-78%,27*,?,61*
CCOC(=O)Cc1csc(NC(=O)c2ccc(Cl)nc2)n1,?,-21%,-2,0%,-7
CC(C)Cn1c(N)c(C(=O)COC(=O)c2cc(C(F)(F)F)nc3ccccc23)c(=O)n(C)c1=O,?,5%,-3,?,-15
CC1Cc2cc(/C(O)=C3/C(=O)C(=O)N(Cc4cccnc4)C3c3cccc(O)c3)ccc2O1 (stereo not given),74%,-19%,34*,35%,66*
CCN(C(=O)CSc1n[nH]c(-c2ccccc2)n1)c1c(N)n(Cc2ccccc2)c(=O)[nH]c1=O,-23%,.,.,-27%,.
O=C(COC(=O)c1cncc(Br)c1)NC1CC1,.,0%,16*,36%,-14
C#CCOCCOCCOCCNc1nc(N2CCN(C(=O)CCCCCCCCCCNC(=O)Cn3cc(C[C@@H](C)O)nn3)CC2)nc(N2CCN(C(=O)CCCCCCCCCCNC(=O)[C@@H](CCSC)n3cc(CCO)nn3)CC2)n1,0.19µM*,.,.,0.15µM*,.
Cc1nnc(SCC(=O)c2ccc([N+](=O)[O-])cc2)s1,-5%,4%,8,?,3
Cc1cnc(C(=O)Nc2ccc(C(=O)N3CCCCC3)cc2)cn1,8%,?,6,155%,12
COc1ccc(CCN2CCC[C@H](CN3CCc4cc(OC)c(OC)cc4CC3=O)C2)cc1OC,.,.,-4,.,-7
CCC(=NCc1cc(OC)cc(OC)c1)c1c(O)n(C2CCCCC2)c(=O)[nH]c1=O,?,6%,-2,0.83µM*,22
Cc1cccc(N(C)S(=O)(=O)c2ccc(-c3cc(C)no3)s2)c1,30%,-17%,-6,32%,-8
Cc1ccc(Nc2nc(N)nc(CSc3nncn3C)n2)cc1,442%,13%,28*,9%,64*
CS(=O)(=O)N(CC(=O)N1CCCC1)c1cc(Cl)c(Cl)cc1Cl,.,3%,-4,9.3µM*,-11
